Screening data: PubChem, National Center for Advancing Translational Sciences (NCATS)
FH mod: Identification of activators of human fumarate hydratase by quantitative high-throughput screening; 54,000 compounds, 0.22% hits; Potency, µM (highest dose often 79.9 µM), for inactives: at the top dose activity change, negative = inhibition, most hits filed as inhibitors; FH coupled MDH/diaphorase resazurin fluorescence, 15 min; also: potency is read from the fitted curve at half-maximal effect; % is scaled to controls: 0 for no effect and ±100 for the full control effect; the screen sought activators but most active calls are inhibition curves; nearly all actives have a fitted effect of over 45% in size
NTMT1 inh: inhibitors of human N-terminal methyltransferase NTMT1 | 59,000 compounds, 2.5% hits | NTMT1 MTase-Glo SAH luminescence, purified enzyme | Q9BV86 | AID 1645870 | Potency, µM (titrated, usually from 114 µM), for inactives: at the top dose activity change, negative = inhibition, most hits filed as inhibitors;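 also: potency is read from the fitted curve at half-maximal effect; plate controls were DMSO vehicle for no effect and no enzyme for full effect; nearly all actives have a fitted effect of over 65% in size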
p53null 32C kill: kills p53 null cells at the permissive temperature. H1299-neo p53 null cells, ATP luminescence, 24 h, 32C. Potency, µM (highest dose often 46.1 µM), inactives show at the highest dose activity change, negative = cytotoxicity, hits mostly cytotoxic. 55,000 compounds, 0.62% hits;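 also: potency is read from the fitted curve at half-maximal effect; 0% = DMSO only and -100% = full killing by 100 µM tamoxifen; nearly all actives have a fitted effect of over 55% in size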
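Cells lacking p53 (H1299-neo) are plated at 600 per well and allowed to settle overnight at 37C. Test compounds (up to 46 uM) are added and held 24 hours at 32C, then ATP is quantified by luminescence.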
p53null 39C tox: p53 null cell cytotoxicity, nonpermissive temperature; 55,000 compounds, 0.97% hits; H1299 p53-null (neo) cells, 39C, ATPlite viability, 24 h; Potency, µM (top dose mostly 46.1 µM), for the others: at the top dose activity, negative = cell killing, most hits filed as cytotoxic; AID 904;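 also: potency is read from the fitted curve at half-maximal effect; 0% = DMSO only and -100% = full killing by 100 µM tamoxifen; nearly all actives have a fitted effect of over 50% in size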
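ATP-luminescence viability readout (ATPlite, 20 min RT) after 24 hr compound treatment at 39C of H1299-neo or H1299-p53A138V cells; titration up to 46 uM; normalized to DMSO and 100 uM tamoxifen; Hill-fit AC50.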
GPR32 ag: activates human resolvin D1 receptor GPR32. O75388. AID 1346428. activation, % at 76.9 µM. 48,000 compounds, 2.5% hits. CHO-K1 GPR32 beta-arrestin PathHunter luminescence, 90 min; zero percent set by DMSO-only wells;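 active = activation of at least 60% and not above a set upper limit, about 1 call in 100 departs from these limits; inconclusive = activation of 40% to 60%, or above that upper limit; inactive = activation under 40%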; also: 0% is about no effect
Target sequence (O75388 whole entry, looked up): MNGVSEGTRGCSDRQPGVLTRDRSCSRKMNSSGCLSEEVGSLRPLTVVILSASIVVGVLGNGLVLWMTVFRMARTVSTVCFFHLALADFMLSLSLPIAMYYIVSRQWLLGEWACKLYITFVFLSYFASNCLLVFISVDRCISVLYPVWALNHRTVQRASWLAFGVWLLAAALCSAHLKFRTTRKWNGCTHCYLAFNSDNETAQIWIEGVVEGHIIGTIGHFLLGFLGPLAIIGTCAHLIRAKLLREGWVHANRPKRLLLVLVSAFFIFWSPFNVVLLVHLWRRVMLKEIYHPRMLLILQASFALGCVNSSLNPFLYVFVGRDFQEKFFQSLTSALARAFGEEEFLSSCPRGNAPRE
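CHO-K1 cells stably expressing ProLink-tagged GPR32 and Enzyme Activator-tagged beta-arrestin were seeded at 2,500 cells/well overnight, exposed to compounds for 90 min at 37 °C, then read by beta-Gal complementation chemiluminescence after 1 h detection reagent.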
GALC G270D up: galactocerebrosidase G270D activity enhancement, cell-based; P54803; 145M-Twi-hGALC-G270D cells, HMU-beta-Gal fluorescence, 48 h; Potency, µM (top dose mostly 57.5 µM), most hits filed as activators; 45,000 compounds, 0.1% hits; also: potency is read from the fitted curve at half-maximal effect; 0% is about no effect; nearly all actives have a fitted effect of over 65% in size
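qHTS, 1536-well; 145M-Twi-hGALC-G270D cells (WT line also made) in DMEM/F12 + 10% FBS; compound incubation on live cells; HMU-β-gal 0.1 mM final, pH 5.2, NaTC; carbonate stop; fluorescence increase = enhanced residual activity.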
The depositor's hits bear a star; i = inactive; ? = inconclusive; · = no result given; ! = not active in a repeat; [ ] = another dose, or the depositor's remark. The list is not random: actives were taken first. Their share in the collection is about 3.9%. Unless noted, calls follow the shape of the dose curve; as a rule, active = well fitted curve in the direction sought with a large enough effect; inconclusive = small, poorly fitted or top-dose-only effect, or another doubt; inactive = no such curve, though single readings can be large; an effect the other way counts as inactive or inconclusive.

SMILES	FH mod	NTMT1 inh	p53null 32C kill	p53null 39C tox	GPR32 ag	GALC G270D up
C/C(=C\C(=O)Nc1ccccc1C(=O)O)c1ccc2ccccc2c1	-7.0%	28.2µM*	·	·	·	·
Cc1ccc(CSc2nc3ccc(NC(=O)COc4ccccc4)cc3s2)cc1	3.3%	11.2%	-9.7%	15.3%	73.8*	i
CC1CCN(c2ccc(-c3cccc(NS(=O)(=O)c4cccs4)c3)nn2)CC1	·	·	7.94µM*	10µM*	-9.8	·
Cn1cccc1CN=C1NC2=C(C(=O)CCC2)C(c2[nH]ncc2Cl)N1 (stereo not drawn)	·	-0.8%	·	·	·	·
O=C(Nc1ccc([S+](=O)([O-])Nc2nccs2)cc1)C1CCNCC1	·	-2.4%	·	·	·	·
CCN(CC)CCCCNc1nc2cc(Cl)c(Cl)cc2nc1-c1ccc(-c2cccs2)s1	6.5%[53.3 µM]	20µM*!	·	·	·	·
CC(=O)Nc1ccc2nc(SCCOc3ccccc3)sc2c1	-5.5%	-11.0%	-2.1%	-9.7%	118.3*	i
Cc1cccc(C(=O)Nc2ccc(-c3nc4ccccc4s3)cc2Cl)c1	-2.3%	0.7%	-9.0%	1.8%	91.5*	i
CC1(C)CC[C@]2(C(=O)O[C@@H]3O[C@H](CO[C@@H]4O[C@H](CO)[C@@H](O)[C@H](O)[C@H]4O[C@@H]4O[C@H](CO)[C@H](O)[C@H](O)[C@H]4O)[C@@H](O)[C@H](O[C@@H]4O[C@H](CO)[C@@H](O)[C@H](O)[C@H]4O)[C@H]3O)CC[C@]3(C)C(=CCC4[C@@]5(C)CC[C@H](O[C@@H]6OC[C@@H](O)[C@H](O)[C@H]6O)[C@@](C)(C(=O)O)C5CC[C@]43C)[C@@H]2C1 (stereo partly drawn)	-0.2%[13.5 µM]	18.8%[6.45 µM]	·	·	·	·
COc1ccccc1Nc1nn2c(=O)c3ccc(C(=O)NCCC4=CCCCC4)cc3nc2s1	-9.5%	-26.4%	?	3.98µM*	29.9	i
CCc1ccccc1NC(=O)c1ccc(Cn2nc(N3CCN(c4ccccc4)CC3)ccc2=O)o1	-24.9%	-22.0%	28.4%	5.6%	63.3*	i
CCc1ccc(NC(=O)Nc2cn(C)c(=O)c3ccccc23)cc1	31.6µM*[activator]	?	6.7%	12.4%	-35.6	i
COc1cc2nc(SCC(=O)Nc3cccc(C)c3)n3nc(CCn4c(C)nc5ccccc54)nc3c2cc1OC	-14.6%	?	3.0%	-15.1%	-6.0	i
CCCn1c(-c2ccc(F)cc2)nc2c(NCCCCN(CC)CC)nc(C)nc21	·	-27.9%	·	·	·	·
C=CC(=O)c1ccc(CCCCCC)cc1	·	·	·	·	11.4	·
COc1cc2nc(SCC(=O)Nc3ccc(F)cc3)n3nc(CCn4c(C)nc5ccccc54)nc3c2cc1OC	-11.8%	-9.8%	12.0%	20µM*	-8.6	i
COc1ccc(NC(=O)CSc2ccc(-c3cccs3)nn2)cc1	-26.7%	-15.4%	-13.3%	-13.6%	112.0*	i
COC(=O)c1ccc(NC(=O)CSc2nc3cc4ccccc4cc3[nH]2)cc1	-12.1%	-2.3%	-17.7%	-16.2%	93.7*	i
CCC1C(=O)OC23C=C[C@@H]4C(C(=O)O)=CO[C@H](O[C@@H]12)[C@@H]43 (stereo partly drawn)	6.9%	16.9%[57.5 µM]	·	·	·	·
COc1ccc(C(=O)Nc2nc3n(n2)C(c2ccc(F)cc2)C=C(c2ccc(Cl)cc2)N3)cc1 (stereo not drawn)	9.0%	13.6%	13.4%	4.7%	12.5	i
CCCC1CCC(C(=O)Nc2ccc(S(=O)(=O)Nc3nccs3)cc2)CC1 (stereo not drawn)	·	8.6%	·	·	·	·
